# Source: PubChem (National Center for Advancing Translational Sciences (NCATS))
# A selection: hits, their analogues and other compounds. The true share with any hit is near 17%.
# TGFb inhibitor: qHTS for Inhibitors of TGF-b; HepG2 CAGA-GFP TGF-b/SMAD3 reporter, GFP fluorescence, 18 h; TGF-beta stimulated, 500 pg/mL final; Potency, µM (highest dose often 46.1 µM), usual class: inhibitors; actives 1.2% (n = 410,000); also: nearly all actives have a fitted effect of over 65% in size
#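 Cell-based qHTS in HEPG2 carrying a CAGA-GFP Smad reporter; compounds added before 500 pg/mL final TGF-beta, 18 h incubation at 37 degrees C, GFP fluorescence quantified per cell by imaging cytometry.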
# DT40 TDP1 no CPT: qHTS for Inhibitors of human tyrosyl-DNA phosphodiesterase 1 (TDP1): qHTS in cells in absence of CPT; AID 686978, 2013; DT40 Tdp1-/- hTDP1 cells, no CPT, ATP luminescence, 48 h; Potency, µM (series often up to 46.2 µM), actives largely listed as inhibitors; actives 15% (n = 420,000); also: nearly all actives have a fitted effect of over 55% in size
#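 No-CPT arm: Tdp1-/-;hTDP1 DT40 cells (400/well) plus compounds, incubated ≥48 hr at 37 °C. Readout CellTiter-Glo luminescence.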
# HepG2 viability: qHTS for Inhibitors of TGF-b: Cytotox Counterscreen; HepG2 CAGA-GFP viability, ATP luminescence, 18 h; Potency, µM (top dose mostly 46.1 µM), hits mostly cytotoxic; actives 0.76% (n = 410,000); AID 588856, 2011
#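 CellTiter-Glo luminescence gave cytotoxicity after 18 hours at 37 degrees C. The cells were HepG2 CAGA-GFP in 1% FBS DMEM, stimulated with 500 pg/mL TGF-beta after compound addition. %Activity was normalised to no-cell wells (complete cell-killing) and DMSO (no toxicity), and curves were fitted and classified.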
# ATXN2 expr inh: Primary qHTS for Inhibitors of ATXN expression; HEK-293 ATXN2-luciferase reporter, luminescence, 24 h; Potency, µM (doses to about 57 µM), usual class: inhibitors; actives 0.72% (n = 360,000); also: nearly all actives have a fitted effect of over 55% in size
#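 qHTS (up to 57 uM final) was run with 24 h compound exposure of reporter cells at 37 °C. Each well was multiplexed: SteadyGlo luminescence measured ATXN2-luciferase expression after a fluorogenic Gly-Phe-AFC viability readout (25 uM final).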
# S2 tox: Viability Counterscreen for Primary qHTS for Inhibitors of ATXN expression; S2 cells (HEK-293 line with an ATXN2-luciferase reporter) viability, CellTiter-Fluor protease fluorescence, 24 h; Potency, µM (highest dose often 56.7 µM), hits mostly cytotoxic; actives 0.49% (n = 400,000); AID 651635, 2014; also: nearly all actives have a fitted effect of over 40% in size
# DT40 TDP1 CPT: qHTS for Inhibitors of human tyrosyl-DNA phosphodiesterase 1 (TDP1): qHTS in cells in presence of CPT; actives 12% (n = 420,000); AID 686979, 2013; chicken DT40 Tdp1-/-;hTDP1 cells + 20 nM CPT, ATP luminescence, 48 h; Potency, µM (highest dose often 46.2 µM), most hits filed as inhibitors; also: nearly all actives have a fitted effect of over 55% in size
#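 Chicken DT40 Tdp1-/- cells stably complemented with human TDP1 were seeded at 400 cells/well in medium containing 20 nM camptothecin, exposed to pin-transferred compounds, and grown at 37 °C for at least 48 hr. Viability was read as ATP luminescence.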
# Hits are given with their value; n = inactive; u = inconclusive; x = not tested or not shown; [ ] = another dose, or the depositor's remark. Calls follow the shape of the dose curve; as a rule, active = well fitted curve in the direction sought with a large enough effect; inconclusive = small, poorly fitted or top-dose-only effect, or another doubt; inactive = no such curve, though single readings can be large; an effect the other way counts as inactive or inconclusive.
SMILES,TGFb inhibitor,DT40 TDP1 no CPT,HepG2 viability,ATXN2 expr inh,S2 tox,DT40 TDP1 CPT
Cc1cccc(NC(=S)NC2CC3CCCC(C2)N3Cc2cccs2)c1 (centres undefined),n,23µM,n,n,u,23µM
CC(C(=O)N1c2ccccc2Sc2ccccc21)n1nnc(-c2cccs2)n1 (centres undefined),n,n,n,n,n,n
Cc1ccccc1Nc1n[nH]c(C)c1[N+](=O)[O-],n,n,n,n,n,n
CC(C)c1ccc(CCNC(=O)c2cccc(S(=O)(=O)N3CCN(C)CC3)c2)cc1,n,u,n,n,n,u
COc1cc(/C=N/NC(=O)COc2ccc(C)cc2)ccc1OC(=O)c1cccs1,n,25.9µM,n,n,n,u
Cc1ccc(CN2CCN(Cc3cnc(N4CCOCC4)s3)CC2CCO)cc1 (centres undefined),n,u,n,x,n,n
CCC1NC(=O)c2cc3ccccc3cc2-n2c1nc1cc(OC)c(OC)cc1c2=O (centres undefined),n,u,n,n,u,u
Clc1ccc(OCCOCCNCc2ccccc2)cc1Cl,11.2µM,18.4µM,n,x,n,16.4µM
O=c1[nH]c(=O)n(Cc2ccco2)c2c1C(C(F)(F)F)(C(F)(F)F)N=C(c1ccc(F)cc1)N2,u,6.5µM,n,u,u,12µM
COc1ccc2nc3c(cc2c1)c(NC(=O)c1cccs1)nn3CC(C)C,u,u,n,n,n,u
Cc1ccc(-c2cn(-c3ccc(OC(F)F)cc3)c3[n+]2CCCCC3)cc1,n,1µM,n,u,n,0.65µM
COc1ccc(/C=N/Nc2ncnc3sc4c(c23)CCCC4)cc1OC,n,16µM,n,n,x,u
COC(=O)C1=C(C)NC(C)=C(C(=O)OC(C)(C)CN(C)CCC(c2ccccc2)c2ccccc2)C1c1cccc([N+](=O)[O-])c1 (centres undefined),x,8.41µM,x,u,u,8.41µM
CCOC(=O)c1nn(-c2ccc(Br)cc2)cc1C(=O)c1cccc2ccccc12,n,16µM,n,n,u,8.2µM
Cc1ccc2nc(-c3ccc(C#N)cc3)c(Cc3ccccn3)n2c1,n,u,n,n,n,u
COc1ccc(NC(=O)N(C)[C@H]2C[C@H]3c4[nH]c5ccc(-c6ccc7c(c6)OCO7)cc5c4CCN3C[C@H]2[C@H](C)O)cc1,u,10.3µM,n,15.8µM,20µM,8.2µM
CC1Cc2ccccc2N1C(=O)COC(=O)c1c2c(nc3ccccc13)CCCCC2 (centres undefined),n,12µM,n,n,n,8.2µM
Cc1ccccc1S(=O)Cc1ccc(C(=O)N2CCN(C(=O)c3ccco3)CC2)o1 (centres undefined),n,n,n,n,n,n
Cc1ccc(NC(=O)C2=CC(c3ccc4c(c3)OCO4)=NS(=O)(=O)N2C)cc1,n,n,n,n,n,n
O=S(=O)(c1ccc(Cl)c(Cl)c1)c1snnc1-c1ccccc1,u,3.3µM,16µM,28µM,13µM,2.6µM
Cc1ccc(-c2noc(CCC(=O)Nc3cccc(C(=O)NC4CC4)c3)n2)cc1,n,u,n,x,n,n
O=C(NC12CC3CC(CC(C3)C1)C2)N1CCN(S(=O)(=O)c2ccc(Cl)cc2)CC1,n,23µM,n,n,u,18µM
COc1ccc(CCN2CC(C(=O)N3CCC(O)(c4ccccc4)CC3)CCC2=O)cc1 (centres undefined),n,n,n,n,n,n
Cc1ccc(C)c(OCc2cc(C(=O)N3CC[C@@H]4CCCC[C@H]4C3)no2)c1,n,25.9µM,n,n,n,u
NC(=O)c1ccc(-n2nnnc2SCC(=O)Nc2ccccc2F)cc1,n,n,n,n,n,n
COc1ccc(C2=NS(=O)(=O)N(C)C(C(=O)Nc3ccc(C(C)=O)cc3)=C2)cc1OC,u,11.6µM,n,u,u,18.4µM
